About 1,200 (3.2%) of roughly 38,000 compounds showed an effect of 50% or more. The median lay at about -58%. This is one part of a sample in which strong results are shown more often than they occur.
These compounds were tested on Plasmodium falciparum (assay: Calibr Malaria Delayed Death Assay SOP). Conditions: concentration 4.99e-06 (unit not given; other assays of the set use mol/L).
Assay type: functional, organism-based
Design: scale not given: in the data most compounds retested in dose-response had high values

Compared with `Cc1nn(C)c(Cl)c1C1CCCN1C(=O)c1ccnn1C` (configuration not stated), `Cc1nc(C2CCCN2C(=O)CCCn2cncn2)no1` (configuration not stated) is higher in “Percent Effect” value: -125.5% for the first, -14.54% for the second.

Going from `Cc1nc(CN2C[C@@H]3CN(C(=O)Cc4ccccn4)C[C@@H]3C2)cs1.O=C(O)C(F)(F)F.O=C(O)C(F)(F)F` to `CN(Cc1ccco1)[C@@H]1CN(Cc2ccccn2)C[C@@H]2CCCO[C@@H]21.O=C(O)C(F)(F)F.O=C(O)C(F)(F)F.O=C(O)C(F)(F)F`, the “Percent Effect” value rises from -48.37% to 29.58%.

First: CN(Cc1nccn1CC(F)(F)F)C(=O)c1ccc(F)cc1F
Second: Cn1ccnc1CN1CCCC(CCc2ccc(F)c(F)c2)C1 (configuration not stated)
The “Percent Effect” value of the first is lower: -38.32% for the first, 73.33% for the second.

Going from `CCN1CCN(c2ccc(NC(C)c3nc(C(C)C)no3)c(C)c2)CC1` (configuration not stated) to `CC(c1ccc(F)c(F)c1)N1CCN(Cc2nccn2C)CC1` (configuration not stated), the “Percent Effect” value rises from -29.45% to -18.79%.

First: CNC(=O)COC(=O)c1ccn(-c2ccc(Cl)c(Cl)c2)n1
Second: Cc1cc(F)ccc1-n1cc(O)c(C(N)=O)n1
The “Percent Effect” value of the first is higher: -33.36% for the first, -184.1% for the second.

Compared with `COCC1c2c(cnn2C)CCN1Cc1ccco1.O=C(O)C(F)(F)F.O=C(O)C(F)(F)F` (configuration not stated), `CN(Cc1ccco1)[C@@H]1CN(Cc2cnn(C)c2)[C@@H]2CCCO[C@H]12.O=C(O)C(F)(F)F.O=C(O)C(F)(F)F` is higher in “Percent Effect” value: -7.218% for the first, 23.66% for the second.

Going from `Cc1[nH]c(=O)[nH]c(=O)c1CN1CCCC(CCc2ccccc2F)C1` (configuration not stated) to `Cc1[nH]c(=O)[nH]c(=O)c1CN1CCCC(CCc2ccc(F)cc2F)C1` (configuration not stated), the “Percent Effect” value rises from -31.73% to 49.97%.

Going from `Cn1cc(CN2CCCC(CCc3c(F)cccc3F)C2)cn1` (configuration not stated) to `Cn1cc(CN2CCCC(CCc3ccc(F)cc3F)C2)cn1` (configuration not stated), the “Percent Effect” value rises from 78.37% to 88.72%.

First: Cc1nc(C)n(CC2CCCN(Cc3ccc(F)cc3C#N)C2)n1 (configuration not stated)
Second: N#Cc1ccccc1CN1CCCC(c2nccn2CC2CC2)C1 (configuration not stated)
The “Percent Effect” value of the first is lower: -108% for the first, 10.64% for the second.

Compared with `CC(C)n1ccnc1C1CCCN(Cc2ccc(F)c(F)c2)C1` (configuration not stated), `NC(=O)Cn1ccnc1C1CCCN(Cc2ccccc2OC(F)F)C1` (configuration not stated) is lower in “Percent Effect” value: 8.859% for the first, -1.798% for the second.

Compared with `Cc1[nH]c(=O)[nH]c(=O)c1CN1CCCC(CCc2c(F)cccc2F)C1` (configuration not stated), `FC(F)Oc1ccccc1CN1CCCC(c2nccn2CC2CC2)C1` (configuration not stated) is higher in “Percent Effect” value: -50.25% for the first, 86.3% for the second.

First: Cc1ccc(N2CCN(C(=O)CCc3ccc(O)cc3)CC2=O)cc1
Second: COc1ccc(CC(=O)Nc2ccc3ncn(C)c(=O)c3c2)cc1
The “Percent Effect” value of the first is higher: -38.56% for the first, -105.2% for the second.

Going from `Cc1cc(F)cc2c(N3CCC(S(N)(=O)=O)CC3)c(C#N)cnc12` to `Cc1cc2nc(C(C)C)cc(N3CCC(O)CC3)n2n1`, the “Percent Effect” value falls from -75.95% to -114.9%.

First: O=C1CC2(CCSC2)C(=O)N1Cc1coc(-c2ccccc2)n1 (configuration not stated)
Second: c1ccc(CN2CCC3(COCc4cnc(NCC5CC5)nc43)C2)cc1 (configuration not stated)
The “Percent Effect” value of the first is lower: -69.36% for the first, 50.22% for the second.

Going from `CC1CCc2[nH]c(=O)c(C(=O)N3CCc4ccccc4C3)cc2C1` (configuration not stated) to `Cc1ccc(CN(C)C(=O)CN2CCc3ccccc3C2)o1`, the “Percent Effect” value rises from -106.2% to -48.11%.

Going from `NCCc1nc(N(Cc2cncs2)C2CC2)c2ccccc2n1` to `NCCc1nc(N(Cc2nccs2)C2CC2)c2ccccc2n1`, the “Percent Effect” value falls from -36.69% to -61.5%.

First: COCCN(Cc1cc(O)nc2ccccc12)C(=O)NC(C)C
Second: COCCN(CCOC)Cc1c(C)nc2ccccc2c1O
The “Percent Effect” value of the first is higher: -37.53% for the first, -60.42% for the second.

Compared with `Cc1ccsc1CN(c1nc(CCN)nc2ccccc12)C1CC1`, `COCCN(Cc1cccs1)c1nc(CCN)nc2ccccc12` is higher in “Percent Effect” value: 51.16% for the first, 61.62% for the second.

Compared with `COCCN(Cc1ccccc1Cl)c1nc(CCN)nc2ccccc12`, `COCCN(CC1CC1)c1nc(CCN)nc2ccccc12` is lower in “Percent Effect” value: 89.02% for the first, 8.553% for the second.

Going from `COCCN(Cc1cccs1)C(=O)C1CCCN(C(N)=O)C1` (configuration not stated) to `O=C(CCc1cccs1)Nc1ccnn1C1CCS(=O)(=O)C1` (configuration not stated), the “Percent Effect” value rises from -166.3% to -51.38%.

Compared with `CCC(=O)N(CCN(C)C)Cc1ccc(F)c(F)c1`, `CN(C)CCN(C)S(=O)(=O)Cc1ccc(Br)cc1` is higher in “Percent Effect” value: 39.58% for the first, 62.66% for the second.

First: CC(C)C1CCC(N2CCN(CCCS(C)(=O)=O)CC2)CC1 (configuration not stated)
Second: CC(C)n1cnnc1CN(C)C(=O)C1CCCN(C2CCN(C)CC2)C1 (configuration not stated)
The “Percent Effect” value of the first is higher: 11.68% for the first, -93.39% for the second.

Compared with `Cc1cccc(OC(C)C(=O)NCC2(N(C)C)CCCC2)c1` (configuration not stated), `Cc1cccc(C(C(=O)NCC2(O)CCCCC2)N(C)C)c1` (configuration not stated) is lower in “Percent Effect” value: 80.49% for the first, -49.85% for the second.

First: CC(=O)N(C)CC(=O)NCC1(c2cccc(C)c2)CCCC1
Second: CN(C)CC1(O)CCCN(Cc2ccccc2OCC(=O)N(C)C)C1 (configuration not stated)
The “Percent Effect” value of the first is higher: -51.91% for the first, -89.01% for the second.

Going from `CC1CN(C(=O)NCCc2nc(C(C)C)no2)CCO1` (configuration not stated) to `CCc1ocnc1C(=O)N1CCOC(c2nc(C(C)C)n[nH]2)C1` (configuration not stated), the “Percent Effect” value rises from -93.77% to -32.06%.

First: Cc1cccc(CNC2CCCc3c2cnn3C)c1.Cl (configuration not stated)
Second: Cl.Cn1ncc2c1CCCC2NCc1cccc(F)c1 (configuration not stated)
The “Percent Effect” value of the first is lower: -40.76% for the first, 10.36% for the second.

First: Cc1cccc(CNC2CCCc3c2cnn3Cc2ccccc2)c1.Cl (configuration not stated)
Second: O=C(Cc1ccc2c(c1)CCC2)NC1CCN(Cc2ccccc2)CC1
The “Percent Effect” value of the first is higher: 64.5% for the first, 27.79% for the second.

Compared with `c1cc(N2CCC3(COCc4cnc(NCC5CC5)nc43)C2)ncn1` (configuration not stated), `O=S(=O)(C1CC1)N1CCC2(COCc3cnc(NCC4CC4)nc32)C1` (configuration not stated) is lower in “Percent Effect” value: -14.49% for the first, -35.4% for the second.

Going from `CC(C)CC(NC(=O)c1ccn(C)c(=O)c1)c1cccs1` (configuration not stated) to `CCS(=O)(=O)c1cccc(C(=O)Nc2cccc3c2C(=O)N(C)C3=O)c1`, the “Percent Effect” value rises from -80.8% to -74.2%.

First: Cc1cc(C(=O)N(C)CCCn2cccn2)nc(N)n1
Second: CCc1cnc(N)nc1N[C@@H](C)c1ncccc1C
The “Percent Effect” value of the first is lower: -80.13% for the first, 2.334% for the second.

Compared with `CCN(CC)C(=O)N1CCN(Cc2cnc(C)nc2)[C@H]2CS(=O)(=O)C[C@H]21`, `COCC1CCCN(C(=O)c2ccc(N(C)Cc3cnn(C)c3)nc2)C1` (configuration not stated) is higher in “Percent Effect” value: -158.8% for the first, -103.7% for the second.

Going from `CCS(=O)(=O)N1CCCn2nnc(CNC(C)=O)c2C1` to `CC(=O)N1CCCN(CCn2nc3ccccn3c2=O)CC1`, the “Percent Effect” value falls from -63.27% to -130.1%.

First: CCN1CCCC(O)(CN(C)Cc2ccccc2F)C1 (configuration not stated)
Second: CCN1CCCC(O)(CNCc2ccccc2F)C1 (configuration not stated)
The “Percent Effect” value of the first is higher: 56.49% for the first, 38.87% for the second.

Going from `Cc1nc2c(c(N(C)C)n1)CCN(C(=O)c1ccc(N)nc1)C2` to `CNc1cncc(C2CCCN2Cc2cccc(C)n2)n1` (configuration not stated), the “Percent Effect” value falls from -40.57% to -46.34%.

Going from `O=C(CCc1ccccc1)NCC1CCN(Cc2ccccc2)CC1` to `COc1cccc([C@@H]2CCN(Cc3cn(C)c4ccccc34)C[C@H]2O)c1`, the “Percent Effect” value rises from 43.31% to 77.7%.

First: CC(O)CCN(C)S(=O)(=O)Cc1ccc(Br)cc1 (configuration not stated)
Second: CCCNS(=O)(=O)Cc1ccc(Br)cc1
The “Percent Effect” value of the first is lower: -27.23% for the first, -18.14% for the second.

Going from `CC(Cn1cccn1)NC(=O)NCc1ccnc(OC2CCCC2)c1` (configuration not stated) to `O=C(Nc1ccccn1)C1CCN(Cc2cc3c(cc2O)OCO3)CC1`, the “Percent Effect” value falls from -91.81% to -119.6%.

Going from `Cc1ccc(C(=O)N2CC[C@]3(C[C@@H](OCc4ccccn4)CO3)C2)nc1.O=C(O)C(F)(F)F.O=C(O)C(F)(F)F` to `CN(Cc1ccco1)[C@@H]1CN(Cc2cccnc2)[C@@H]2CCCO[C@H]12.O=C(O)C(F)(F)F.O=C(O)C(F)(F)F.O=C(O)C(F)(F)F`, the “Percent Effect” value falls from -9.931% to -47.89%.

Going from `Cc1nonc1C1CCCN1Cc1ccc(C(=O)Nc2nccs2)cc1` (configuration not stated) to `Cc1cc(NC(=O)CN2CCCC2c2noc(C(C)C)n2)no1` (configuration not stated), the “Percent Effect” value falls from -15.94% to -88.6%.

First: Cc1ccc(C)c(CSc2nnc([C@@H](N)C(C)C)o2)c1.Cl
Second: CCc1cnc(N)nc1NC(C)c1ccc(C)c(C)c1 (configuration not stated)
The “Percent Effect” value of the first is lower: -98.07% for the first, 72.97% for the second.

First: O=C(CCCn1cnc2ccccc2c1=O)Nc1nc[nH]n1
Second: COc1ccc(NC(=O)Cn2nc(C)ccc2=O)cc1OC
The “Percent Effect” value of the first is higher: -6.042% for the first, -36.97% for the second.

Compared with `O=C(CCCNC(=O)C1CCCO1)Nc1ccc(Cl)cc1` (configuration not stated), `CC(=O)c1c(C)nn(CC(=O)Nc2ccc(Br)cc2)c1C` is higher in “Percent Effect” value: -38.58% for the first, 66.34% for the second.

First: CCc1nc(CN(C)CC(=O)OC(C)(C)C)cs1
Second: CCOCc1cncc2c1CCN(C(=O)c1cscn1)C2.O=C(O)C(F)(F)F
The “Percent Effect” value of the first is higher: -47.19% for the first, -50.24% for the second.

Compared with `COc1cccc([C@@H]2CCN(Cc3cccc(C)n3)C[C@H]2O)c1`, `COc1cccc([C@@H]2CCN(Cc3ccc4ccccc4n3)C[C@H]2O)c1` is higher in “Percent Effect” value: -31.33% for the first, -19.61% for the second.

Compared with `COc1ccc(NC(=O)Cn2nc(C)c(C(C)=O)c2C)cc1`, `CC(=O)c1c(C)nn(CC(=O)Nc2ccc(F)cc2)c1C` is lower in “Percent Effect” value: 89.56% for the first, -45.58% for the second.

First: Cn1ccc2c(ccn2CC(=O)Nc2ccc(Br)cc2)c1=O
Second: COc1ccc(S(=O)(=O)N2CCC(Cn3ccnc3)CC2)cc1
The “Percent Effect” value of the first is lower: -82.23% for the first, -82.14% for the second.

Going from `CCc1cnc(N)nc1NC(C)c1cnn(C)c1` (configuration not stated) to `CC(C)NC(=O)[C@@H]1CC[C@@H]2[C@@H](CCN2Cc2cn(C)c3ccccc23)O1.O=C(O)C(F)(F)F`, the “Percent Effect” value rises from -61.87% to 76.85%.

Going from `CN(Cc1ccco1)[C@@H]1CN(CC2CCOCC2)C[C@@H]2CCCO[C@@H]21.O=C(O)C(F)(F)F.O=C(O)C(F)(F)F` to `CN(Cc1ccco1)[C@@H]1CN(Cc2nccs2)C[C@@H]2CCCO[C@@H]21.O=C(O)C(F)(F)F.O=C(O)C(F)(F)F`, the “Percent Effect” value rises from 11.5% to 29.14%.

First: Cc1ccc(CN2C[C@@H]3CCCO[C@@H]3[C@H](N(C)Cc3ccco3)C2)s1.O=C(O)C(F)(F)F.O=C(O)C(F)(F)F
Second: CN(Cc1ccco1)[C@@H]1CN(Cc2cccs2)C[C@@H]2CCCO[C@@H]21.O=C(O)C(F)(F)F.O=C(O)C(F)(F)F
The “Percent Effect” value of the first is higher: 73.4% for the first, 64.28% for the second.

First: CN(Cc1ccco1)[C@@H]1CN(Cc2ccc(F)cc2)[C@@H]2CCCO[C@H]12.O=C(O)C(F)(F)F.O=C(O)C(F)(F)F
Second: CN(Cc1ccco1)[C@@H]1CN(Cc2ccncc2)C[C@@H]2CCCO[C@@H]21.O=C(O)C(F)(F)F.O=C(O)C(F)(F)F.O=C(O)C(F)(F)F
The “Percent Effect” value of the first is higher: 54.29% for the first, 7.341% for the second.

Going from `CNC(=O)[C@@H]1CC[C@@H]2[C@@H](CCN2Cc2cn(C)c3ccccc23)O1.O=C(O)C(F)(F)F` to `Cn1cc(CN2CC[C@H]3O[C@H](C(=O)NC4CC4)CC[C@H]32)c2ccccc21.O=C(O)C(F)(F)F`, the “Percent Effect” value rises from -13.73% to 22.79%.

From ChEMBL document CHEMBL3988442, “University of Dundee, Small-Polar-MMV Screening Library” (2021)
